The values below come from PubChem BioAssay.

The structures appear in SMILES notation. Activity calls are given as the source filed them. Unless noted, the rule behind the calls is not given here.

The subject of assay [1] is Wnt5a (protein binding on small-molecule microarray). The assay is described as follows: small molecules binding Wnt5a protein – biophysical, small-molecule microarray, 635/667 nm fluorescence, primary screen (AID 1142).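 Note: fluorescence read at 667 nm with signal to noise per printed feature.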 The following applies: 635 nm fluorescence, higher = more signal.
Assay [2] can be described thus: ATP-based viability of Huh7 replicon cells – cell-based, CellTiter-Glo luminescence, basal, 48 h, cytotoxicity control for HCV replication inhibitor project, primary screen (AID 1143).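 Note: Huh7 hepatoma cells carrying a hepatitis C replication reporter with no stimulus; test concentration not given here.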 The following applies: higher = more signal, called active from +8 up or from −8 down. (A replicon is a self-replicating genome or part of one, used to study replication in cells.)
A short description of assay [3]: Pseudomonas biofilm growth suppression – PAO1 strain, BacTiter-Glo luminescence, LB-PBS, primary screen (AID 1144). The settings on record: P. aeruginosa PAO1 biofilm, 12 h, higher = more signal.
A short description of assay [4]: basal CRE-LacZ reporter activity in PC12 – cell-based, unstimulated, primary screen (AID 1145). The settings on record: no forskolin, luminescence, 4.5 h, higher = more signal, called active from +8 up or from −8 down.
Assay [5] in a line: forskolin-driven CRE-LacZ activity in PC12 – cell-based, CRE-LacZ reporter, forskolin-stimulated, primary screen (AID 1146).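 Note: PC12 cells with 6xCRE LacZ reporter stimulated by forskolin 10 µM; beta-galactosidase reporter signal reflecting CREB driven transcription.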 The following applies: luminescence, 4.5 h, higher = more signal, called active from +8 up or from −8 down.
In assay [6] the target is Streptavidin (Streptomyces avidinii) (UniProt P22629). Put plainly: compounds binding control protein streptavidin – biophysical, small-molecule microarray, 635/667 nm fluorescence, artefact control for SMM compound annotation, primary screen (AID 1147).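 Note: signal reflects streptavidin binding to arrayed compounds as a control protein.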 The following applies: higher = more signal.
The nature of assay [7]: probe aInhba binding on compound microarray – biochemical, small-molecule microarray, 635/667 nm fluorescence, primary screen (AID 1148).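 Note: score merges 667nm spot fluorescence with signal-to-noise for antibody binding to printed compounds.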 The settings on record: higher = more signal.
For assay [8], the target named is Torsin-1A (Homo sapiens) (UniProt O14656). Put plainly: TOR1A wild-type binding on microarray – cell lysate, small-molecule microarray, lysate, 635/667 nm, primary screen (AID 1149). The settings on record: COS7 hTOR1A-WT lysate, 635 nm fluorescence, higher = more signal.
Assay [9] has the same target. Put plainly: torsin A mutant lysate binding on microarrays – cell lysate, small-molecule microarray, COS7 lysate, 635/667 nm fluorescence, primary screen (AID 1150).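 Note: score pools 667 nm emission and signal to noise measuring lysate protein binding.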 The following applies: COS7 hTOR1A mutant lysate, 635 nm fluorescence, higher = more signal.
Assay [10] relates to Sonic hedgehog protein (Shh). The assay is described as follows: Sonic hedgehog microarray binding compounds – biochemical, small-molecule microarray, 635/667 nm fluorescence, primary screen (AID 1151).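 Note: Shh protein binding to compounds spotted on small-molecule microarray slides; score combines spot fluorescence intensity with signal-to-noise across triplicate slides.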 The settings on record: 635 nm fluorescence, higher = more signal.

Sequence of Torsin-1A (Homo sapiens) (O14656 whole entry, looked up): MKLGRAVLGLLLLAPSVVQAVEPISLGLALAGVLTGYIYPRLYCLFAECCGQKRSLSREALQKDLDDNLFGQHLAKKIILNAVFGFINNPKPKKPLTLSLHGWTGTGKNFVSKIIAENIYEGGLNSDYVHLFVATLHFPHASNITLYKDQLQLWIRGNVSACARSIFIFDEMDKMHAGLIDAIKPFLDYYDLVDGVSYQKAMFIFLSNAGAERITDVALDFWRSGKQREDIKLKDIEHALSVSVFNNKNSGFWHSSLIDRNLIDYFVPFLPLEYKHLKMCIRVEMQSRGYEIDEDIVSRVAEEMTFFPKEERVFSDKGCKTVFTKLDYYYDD
Sequence of Streptavidin (Streptomyces avidinii) (P22629 whole entry, looked up): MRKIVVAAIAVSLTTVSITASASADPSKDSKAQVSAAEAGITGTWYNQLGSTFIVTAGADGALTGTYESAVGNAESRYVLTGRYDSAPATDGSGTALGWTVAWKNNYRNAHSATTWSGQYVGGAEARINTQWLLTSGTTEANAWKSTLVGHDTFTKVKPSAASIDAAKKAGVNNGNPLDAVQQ

In the case of `COCCOC(=O)N1C(=O)[C@@]2(c3cc(C#CCC(C(=O)OC)C(=O)OC)ccc31)[C@H](c1ccccc1OCCO)N1[C@H](c3ccccc3)[C@H](c3ccccc3)OC(=O)[C@H]1[C@@H]2C(=O)Nc1nc2ccccc2s1`, the composite z-score was determined as 0.964 in assay [1]; 0.129 in [6]; 0.135 in [7]; 0.983 in assay [8]; 1.08 in assay [9]; 1.49 in assay [10]. Further, the z-score was -2.67 (inactive) in assay [2], -1.9 (inactive) in assay [3], -0.375 (inactive) in assay [4] and -0.705 (inactive) in assay [5].

Consider `O=c1cccc(-c2cccc3ccccc23)o1`, for which the composite z-score in [1] is -0.0859; in assay [6] it was 0.112; in assay [7], -0.0471; in assay [8], 0.272; in assay [9], -0.0514; in assay [10], -0.343. Further, the z-score in [2] was -0.779 (inactive); in assay [3], -0.469 (inactive); in [4], 0.182 (inactive); in assay [5], 0.092 (inactive).

Regarding `C=CCC(OC(C)=O)[C@@H]1[C@@H](N(Cc2cc3ccccc3o2)C(=O)c2cccc3ccccc23)c2cc(OCCCO)ccc2N1C(=O)Cc1ccc(OC)cc1` (stereo not given in full), the composite z-score in assay [1] is 0.235; in assay [6], -0.0552; in assay [7], -0.0804; in assay [8], 0.175; in assay [9], 0.138; in [10] it was 1.16. The z-score in assay [2] is -1.1 (inactive); in [3], 0.0686 (inactive); in assay [4], 0.279 (inactive); in assay [5] it was 0.496 (inactive).

As for `[N-]=[N+]=Nc1ccccc1C[C@]1(C(=O)N2CCCCC2)N=C(c2ccc(OCCCO)cc2)O[C@H]1c1ccccc1N=[N+]=[N-]`, the composite z-score in assay [1] stood at 0.316; in [6], 1.04; in assay [7], 0.622; in [8], 0.656; in assay [9] it was 0.951; in assay [10] it was 0.364. In addition, the z-score in assay [2] is -3.99 (inactive); in assay [3], -0.546 (inactive); in assay [4], 0.722 (inactive); in assay [5] it was -1.69 (inactive).

Take `C=CCN1C(=O)[C@@]2(O[C@@H](CCO)[C@H]([Si](C)(C)c3ccc(OC)cc3)[C@H]2C)c2cc(N3C(=O)COc4ccccc43)ccc21`: the composite z-score was 0.564 in assay [1]; 0.83 in assay [6]; -0.101 in assay [7]; -0.048 in assay [8]; -0.0358 in assay [9]; 0.531 in assay [10]. The z-score in assay [2] is -7.99 (inactive); in assay [3], 0.798 (inactive); in [4], 26 (active); in [5], -4.06 (inactive).

`COC(=O)[C@@]1(Cc2ccc(OC)cc2)[C@H]2c3cc(C(=O)N4CCCC4)n(CCN4CCOCC4)c3C[C@H]2CN1C(=O)c1ccccc1`: the composite z-score is 2.64 in assay [1]; 2.02 in [6]; 1.75 in assay [7]; 0.27 in [8]; 1.71 in assay [9]; -0.641 in assay [10]. The z-score was -0.267 (inactive) in assay [2], 0.356 (inactive) in assay [3], 0.966 (inactive) in [4] and 1.64 (inactive) in assay [5].

For the molecule `COCCCNC(=O)[C@]1(Cc2ccccc2N=[N+]=[N-])N=C(c2ccc(OCCCO)cc2)O[C@@H]1c1ccccc1CN=[N+]=[N-]`, the composite z-score in assay [1] was 0.823; in [6] it was 1.11; in [7], 0.442; in assay [8] it was 0.673; in assay [9] it was 0.57; in [10] it was 0.26. In addition, the z-score was -5.15 (inactive) in assay [2], -0.421 (inactive) in assay [3], 0.825 (inactive) in assay [4] and -1.47 (inactive) in assay [5].

`COc1ccc(C(=O)Nc2cccc(CN3C(=O)[C@@]4(O[C@@H](CCn5cc([C@H](O)c6ccccc6)nn5)[C@H]([Si](C)(C)c5ccc(OC)cc5)[C@H]4C)c4ccccc43)c2)cc1`: the composite z-score was 0.417 in assay [1]; 0.0185 in [6]; 0.0714 in assay [7]; -0.12 in [8]; 0.377 in assay [9]; 1.89 in assay [10]. Besides, the z-score in assay [2] was -6.59 (inactive); in assay [3], -0.301 (inactive); in assay [4], 0.833 (inactive); in assay [5] it was 0.834 (inactive).

Take `COC(=O)c1c(CC[C@@H](CO)NC(=O)Nc2ncn[nH]2)oc(C(=O)Cc2ccccc2)c1C(=O)OC`: the composite z-score in assay [1] was -0.0403; in assay [6] it was 1.36; in [7] it was 0.0342; in [8] it was 1.49; in assay [9], 0.837; in [10] it was 1.1. Also, the z-score in assay [2] was 0.31 (inactive); in assay [3] it was 0.152 (inactive); in assay [4], -0.0106 (inactive); in [5] it was 0.352 (inactive).

Turning to `[N-]=[N+]=NCc1ccccc1C[C@]1(C(=O)NCC(O)CO)COC(c2ccc(OCCCO)cc2)=N1` (stereo not given in full), the composite z-score in assay [1] was 0.956; in assay [6] it was 1.43; in assay [7], 0.435; in assay [8] it was 0.842; in assay [9], 2.3; in assay [10] it was -1.03. In addition, the z-score in [2] is -1.57 (inactive); in assay [3], 0.305 (inactive); in assay [4], 1.12 (inactive); in assay [5] it was -1.08 (inactive).

Consider `COCCn1c(C(=O)N(C)C)cc2c1C[C@H]1CN(C(=O)c3ccccc3)[C@@](Cc3ccc(F)cc3)(C(=O)OC)[C@@H]21`, for which the composite z-score in assay [1] is 0.304; in assay [6], 0.45; in assay [7], -0.12; in [8], 0.249; in assay [9], 0.0952; in assay [10] it was -0.0212. The z-score in assay [2] was -0.394 (inactive); in assay [3], -0.191 (inactive); in assay [4] it was -0.947 (inactive); in assay [5] it was -0.578 (inactive).

`C=CCOC(=O)[C@@H]1[C@H]2C(=O)O[C@H](c3ccccc3)[C@H](c3ccccc3)N2[C@H](c2ccc(OCCOC(=O)[C@H]3C[C@H]4C(=O)N[C@@H](Cc5ccccc5)C(=O)N4[C@H]3c3ccc(O)cc3)cc2)[C@@]12C(=O)Nc1ccc(I)cc12`: the composite z-score was 0.388 in assay [1]; 0.593 in assay [6]; -0.0391 in assay [7]; 0.72 in [8]; 0.544 in [9]; 1.81 in assay [10]. Also, the z-score in assay [2] is -0.409 (inactive); in [3] it was -0.00469 (inactive); in [4], 5.82 (inactive); in [5], 11.7 (active).

Take `CC(C)(C)OC(=O)CC[C@@]1(C(=O)N2CCOCC2)N=C(c2ccc(OCCCO)cc2)O[C@@H]1c1ccccc1N=[N+]=[N-]`: the composite z-score in [1] was 1.23; in assay [6], 1.93; in assay [7], 0.27; in assay [8] it was 0.802; in [9] it was 1.11; in assay [10], 0.535. In addition, the z-score in assay [2] was -1.61 (inactive); in assay [3], 0.321 (inactive); in assay [4], 0.0686 (inactive); in assay [5], -0.713 (inactive).

With `Cc1ccc(N2C(=O)c3ccccc3[C@@H](C(=O)NCC(C)C)[C@@H]2c2ccc(CO)cc2)nc1`, the composite z-score in [1] was -0.0957; in [6], -1.45; in assay [7], -0.231; in [8], -1.67; in assay [9], -1.47; in assay [10], -0.0902. Further, the z-score in assay [2] was -0.308 (inactive); in [3], 0.504 (inactive); in assay [4], -0.295 (inactive); in assay [5], 0.892 (inactive).
